# Source: PubChem BioAssay (National Center for Advancing Translational Sciences (NCATS))
# Rows were chosen to be rich in hits. Some 10% of all compounds tested hit in one or more screens of this group.
# GPT2 inh – blocks human glutamate pyruvate transaminase 2; hit rate 0.25% among 100,000; Potency, µM (titrated, usually from 57.7 µM), for the others: top-dose activity change, negative = inhibition, usual class: inhibitors; Recombinant GPT2, coupled pyruvate oxidase/HRP Amplex Red fluorescence; also: % is scaled to controls: 0 for no effect and ±100 for the full control effect; nearly all actives have a fitted effect of over 60% in size
#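 GPT2 10ng/uL, a-KG 250uM, L-Ala 2mM, HEPES pH7.5 + 0.0001% Tween; 30 min RT. Then Amplex mix (PO/HRP/ThPP), 30 min RT dark, fluorescence. AOA 50uM used as positive control.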
# HEK cytotox – kills HEK 293 cells | HEK 293 viability, ATP luminescence (CellTiter-Glo), 48-72 h | Potency, µM (titrated, usually from 115 µM), inactives show top-dose activity change, negative = cytotoxicity, hits mostly inhibitors | hit rate 6.6% among 94,000 | AID 1345083; also: % is scaled to controls: 0 for no effect and ±100 for the full control effect; nearly all actives have a fitted effect of over 60% in size
#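 qHTS cytotoxicity; HEK 293, 250 cells/well; compound pinned; 48 or 72 hr, 37 degree Celsius, 5% CO2, 95% humidity; CellTiter-Glo, 10 min RT; luminescence (ATP).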
# NIH3T3 tox – NIH 3T3 cell cytotoxicity | Potency, µM (highest dose often 96.7 µM), for the others: top-dose activity change, negative = cytotoxicity, most hits filed as inhibitors | AID 1345082 | hit rate 4.3% among 94,000 | NIH 3T3 viability, CellTiter-Glo ATP luminescence, 48-72 h; also: % is scaled to controls: 0 for no effect and ±100 for the full control effect; nearly all actives have a fitted effect of over 55% in size
#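 Cytotoxicity is measured as loss of cellular ATP: NIH 3T3 cells (400/well) are exposed to compound for 48 or 72 hr at 37 °C, then CellTiter-Glo luminescence is imaged after 10 min at room temperature.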
# NPR1 antag – antagonists of human natriuretic peptide receptor Npr1; P16066; HEK293 hNpr1 GloSensor cGMP, ANP-stimulated luminescence; Potency, µM (highest dose often 46.3 µM), without a hit: top-dose activity change, negative = inhibition, hits mostly inhibitors; hit rate 1.6% among 76,000; AID 1347048; calls by dose curve; also: % is scaled to controls: 0 for no effect and ±100 for the full control effect; nearly all actives have a fitted effect of over 60% in size
# Target sequence (P16066 whole entry, looked up): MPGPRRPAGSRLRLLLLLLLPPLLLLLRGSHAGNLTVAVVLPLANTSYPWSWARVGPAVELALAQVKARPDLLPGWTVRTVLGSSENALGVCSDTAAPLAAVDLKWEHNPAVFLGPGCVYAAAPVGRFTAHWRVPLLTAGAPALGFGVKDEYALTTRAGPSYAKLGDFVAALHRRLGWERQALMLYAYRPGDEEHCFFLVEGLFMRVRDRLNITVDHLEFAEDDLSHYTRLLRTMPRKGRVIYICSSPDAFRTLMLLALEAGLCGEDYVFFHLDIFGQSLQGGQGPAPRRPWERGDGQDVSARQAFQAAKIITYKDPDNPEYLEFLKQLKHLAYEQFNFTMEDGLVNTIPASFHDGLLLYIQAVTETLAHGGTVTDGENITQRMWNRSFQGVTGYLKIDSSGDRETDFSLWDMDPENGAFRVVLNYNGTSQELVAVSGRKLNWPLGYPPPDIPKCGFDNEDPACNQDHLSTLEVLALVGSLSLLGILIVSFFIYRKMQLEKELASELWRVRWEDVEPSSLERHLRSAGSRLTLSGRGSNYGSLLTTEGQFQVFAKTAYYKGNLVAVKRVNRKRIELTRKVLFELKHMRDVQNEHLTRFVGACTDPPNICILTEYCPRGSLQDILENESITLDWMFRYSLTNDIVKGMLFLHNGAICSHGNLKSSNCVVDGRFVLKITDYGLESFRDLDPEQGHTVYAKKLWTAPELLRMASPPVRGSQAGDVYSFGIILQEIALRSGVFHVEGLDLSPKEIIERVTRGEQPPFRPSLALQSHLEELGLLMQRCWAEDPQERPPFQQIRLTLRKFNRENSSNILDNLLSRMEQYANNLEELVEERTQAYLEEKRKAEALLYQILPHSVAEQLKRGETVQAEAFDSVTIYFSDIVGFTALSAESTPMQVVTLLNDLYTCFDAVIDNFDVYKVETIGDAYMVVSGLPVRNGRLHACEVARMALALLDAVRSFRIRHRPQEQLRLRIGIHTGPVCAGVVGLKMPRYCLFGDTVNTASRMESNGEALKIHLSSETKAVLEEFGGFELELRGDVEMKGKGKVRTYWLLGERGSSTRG
#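 HEK293 cells stably expressing human Npr1 and cGMP GloSensor pGS-40F, loaded 2 h with 2% GloSensor reagent, given compound 30 min at room temperature. Luminescence read before and 20 min after 0.1 nM hNppA.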
# FLuc inh-1 – blocks purified firefly luciferase enzyme activity | P08659 | purified P. pyralis luciferase, luminescence, biochemical | Potency, µM (titrated, usually from 115 µM), usual class: inhibitors | hit rate 2.5% among 76,000 | AID 1347043; also: % is scaled to controls: 0 for no effect and ±100 for the full control effect; nearly all actives have a fitted effect of over 65% in size
#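 Luminescence read by CCD imaging after purified firefly luciferase (10nM final) was added to substrate buffer holding 10uM D-luciferin and 10uM ATP, pH 7.5, pre-dosed with compound.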
# FLuc SDR no ATP – stabilizes firefly luciferase without ATP | Potency, µM (doses to about 32.7 µM), without a hit: at the top dose activation (signal gain), usual class: activators | hit rate 7.8% among 1,300 | shares compounds with FLuc inh-1 | AID 1963318 | Purified FLuc-C-HiBiT, Nano-Glo HiBiT luminescence, no ATP; also: nearly all actives have a fitted effect of over 55% in size
# FLuc SDR ATP – stabilizes firefly luciferase with ATP present. shares compounds with FLuc inh-1. hit rate 8.7% among 1,300. AID 1963319. Potency, µM (series often up to 32.7 µM), for inactives: at the top dose activation (gain of signal), hits mostly activators. purified FLuc-C-HiBiT + ATP, HiBiT complementation luminescence;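 also: signal reports ligand binding via conformational change of the enzyme rather than luciferase catalysis; % of control where 0% means no effect; nearly all actives have a fitted effect of over 55% in size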
# FLuc inh-2 – inhibitors of firefly luciferase enzymatic activity; hit rate 42% among 1,300; purified FLuc-C-HiBiT enzyme, luciferin luminescence; shares compounds with FLuc inh-1; Potency, µM (highest dose often 32.7 µM), for inactives: at the top dose activity change, negative = inhibition, most hits filed as inhibitors; also: % is scaled to controls: 0 for no effect and ±100 for the full control effect; nearly all actives have a fitted effect of over 70% in size
# Starred values were filed as active, the others as inactive; i = inactive; ? = inconclusive; . = not tested or not shown; [ ] = dose if it differs, or a comment. Unless noted, calls follow the shape of the dose curve; as a rule, active = well fitted curve in the direction sought with a large enough effect; inconclusive = small, poorly fitted or top-dose-only effect, or another doubt; inactive = no such curve, though single readings can be large; an effect the other way counts as inactive or inconclusive. Potency is read from the fitted curve at half-maximal effect.
SMILES,GPT2 inh,HEK cytotox,NIH3T3 tox,NPR1 antag,FLuc inh-1,FLuc SDR no ATP,FLuc SDR ATP,FLuc inh-2
CC(=O)N1CCCN(Cc2ccc3c(c2)OCO3)c2ccccc21,-3%,?,?,4%,i,.,.,.
COc1ccc(CN2CC3(COCC2=O)CN(c2ccc(C(F)(F)F)cn2)C3)cc1F,-9%[88.5 µM],?,?,-4%[70.6 µM],i,.,.,.
O=C(NCCNC(=O)c1cccc(-c2ccsc2)c1)Nc1ccccc1,-3%,?,?,.,.,.,.,.
COc1cccc(CC(=O)NCCn2ccn3nc(-c4ccc(C)cc4C)cc3c2=O)c1,-11%,?,?,-2%,11µM*,?,18%,?
Cc1ccccc1[C@H]1C[C@@H](O)[C@@H](O)[C@@H]1NCC(C)(C)O,-20%[88.5 µM],-10%[230 µM],-13%[230 µM],-1%[70.6 µM],i,.,.,.
COc1cccc(CC(=O)NCCn2ccn3nc(-c4ccc(C)c(C)c4)cc3c2=O)c1,-3%,79µM*,?,-3%,13µM*,23%,13%,?
Cc1[nH]ncc1CNC(=O)CN1CCCc2nc(-c3ccccc3)ncc2C1=O,i,-15%,-15%,-1%,i,.,.,.
O=C(c1ccc(Cl)nc1)N1CCC(c2nn(-c3ccccn3)c(=O)[nH]2)CC1,i,-13%,-9%,.,.,.,.,.
COc1ccc(-c2onc(C)c2C(=O)N[C@@H](C)c2ccc(OC)cc2)cc1,i,?,-19%,0%,i,.,.,.
O=C(NCCN1CCOCC1)c1cn2cc(-c3ccc(F)cc3)sc2n1,1%,-20%,-19%,.,.,.,.,.
COc1ccccc1-c1cccc(C(=O)N2CCC[C@H]2C(=O)NCC2CC2)c1,i,?,-19%[138 µM],.,.,.,.,.
O=C(c1nc(-c2ccccc2)c2ccccn12)N1CCCC1,i,?,-12%[138 µM],2%[70.6 µM],i,.,.,.
O=C(CN1C(=O)C(c2ccccc2)=NC12CCCCC2)N1CCN(c2ccccc2)CC1,2%,?,?,0%,i,.,.,.
O=C(NC1C[C@H]2CC[C@@H](C1)N2C(=O)Nc1ccc2c(c1)OCCO2)c1ccc(F)cc1 (stereo not given in full),i,i,-19%,.,.,.,.,.
CCC(C)NC(=O)Cn1c(C)ccc(NC(=O)Nc2ccc(C)cc2)c1=O (stereo not given),-12%,?,?,-23%,2µM*,3.1µM*,?,1.2µM*
CN(CCc1ccccn1)c1ccc(-c2nc(COc3ccccc3)no2)cn1,?,35µM*,?,?,8.9µM*,13%,15%,?
O=C1CCN(S(=O)(=O)c2ccccc2)CCCN(Cc2ccc3cc[nH]c3c2)CCN1,-6%,?,?,0%,i,.,.,.
O=C1COc2ccc(-c3ccccc3)nc2CN1Cc1ccc(F)cc1,-8%[88.5 µM],?,?,-18%[70.6 µM],i,.,.,.
COc1ccccc1N1CCN(CCN(C(=O)c2ccc(F)cc2)c2ccccn2)CC1,-7%,.,.,.,.,.,.,.
CN(Cc1ccccc1)C(=O)c1cccc2c1CCN2C(=O)Nc1ccccc1,0%,?,?,8.9µM*,0.79µM*,16%,0.39µM*,0.28µM*
COc1cc(OC)cc(C(=O)N2CCN(c3cc(C(F)(F)F)nc(C)n3)CC2)c1,-2%,1%,-12%,2%,i,.,.,.
O=C1Nc2ccc(-c3cccc(C(F)(F)F)c3)cc2C(=O)N2CCN(C(=O)c3cccnc3)C[C@H]12,5%,?,-19%,-4%,i,.,.,.
COc1ccc(CNC(=O)N2CCCC(Cc3noc(-c4ccncc4)n3)C2)cc1 (stereo not given),i,?,-34%,-3%,i,.,.,.
